From PubChem
Rows were chosen to be rich in hits. Some 2.4% of all compounds tested hit in one or more screens of this group.
FEN1 inhibitor = blocks human flap endonuclease 1; Potency, µM (series often up to 114 µM), inactives show at the top dose activity change, negative = inhibition, most hits filed as inhibitors; AID 588795; P39748; Recombinant FEN1 flap cleavage, fluorescence, 15 min; 390,000 compounds, 0.35% hits; note: % is set by controls: 0 for no effect and ±100 for the full control effect; nearly all actives have a fitted effect of over 65% in size
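With each library titrated from low to high concentration, compounds met 10 nM FEN1 for 15 min at room temperature before 50 nM substrate was added; readings at 0 and 15 min fed four-parameter Hill curve fits.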
Pol beta inh = blocks human DNA polymerase beta activity; P06746; Pol beta primer extension/strand displacement, fluorescence kinetic; Potency, µM (titrated, usually from 114 µM), for the others: at the highest dose activity change, negative = inhibition, usual class: inhibitors; 340,000 compounds, 1.3% hits; note: % is set by controls: 0 for no effect and ±100 for the full control effect
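Kinetic readout of DNA synthesis with strand displacement by Pol beta. Compound and 10 nM enzyme sit 15 min at room temperature; 50 nM substrate starts the reaction, read immediately and at 10 min.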
Pol iota inh = inhibitors of human DNA polymerase iota; Potency, µM (doses to about 115 µM), without a hit: top-dose activity, negative = inhibition, usual class: inhibitors; Q9UNA4; 390,000 compounds, 1% hits; Pol iota fluorescent replication assay, 10 min
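Fluorescent replication assay read twice, at 0 min and 10 min after adding 50 nM (final) substrate. Enzyme (10 nM) and compounds were first incubated 15 min at room temperature; enzyme-free buffer wells were negative controls.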
POLK inh = blocks human DNA polymerase kappa activity | Q9UBT6 | purified Pol kappa, fluorescent DNA synthesis assay, 10 min | Potency, µM (series often up to 107 µM), for the others: at the top dose activity, negative = inhibition, actives largely listed as inhibitors | 400,000 compounds, 0.53% hits; note: % is set by controls: 0 for no effect and ±100 for the full control effect
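Activity was followed as the change in fluorescence between reads at 0 and 10 min after starting the reaction with 50 nM substrate. Beforehand, 10 nM polymerase had been preincubated with compound for 15 min at room temperature.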
WRN inhibitor = WRN helicase (human) inhibition. Potency, µM (highest dose often 114 µM), without a hit: at the highest dose activity change, negative = inhibition, actives largely listed as inhibitors. WRN helicase unwinding, fluorescent forked duplex, kinetic. AID 651768. 360,000 compounds, 0.46% hits. Q14191; note: % is set by controls: 0 for no effect and ±100 for the full control effect; nearly all actives have a fitted effect of over 55% in size
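Screening of the MLSMR collection measured strand separation of a quenched forked DNA duplex (100 nM) by 20 nM WRN with 2 mM ATP, all final. Compounds were preincubated with enzyme 15 min at room temperature.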
POLH inh = inhibitors of human DNA polymerase eta | Q9Y253 | recombinant Pol eta, fluorescent DNA replication assay | Potency, µM (highest dose often 114 µM), for the others: top-dose activity change, negative = inhibition, usual class: inhibitors | 390,000 compounds, 1.2% hits | AID 588591; note: % is set by controls: 0 for no effect and ±100 for the full control effect
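Fluorescent replication assay: 50 nM final substrate added after a 15 min room-temperature compound preincubation with 10 nM enzyme. Signal taken at 0 min and again at 10 min.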
* marks the source's active call; other numbers are inactive results; ? = inconclusive; / = no result given; ! = a repeat was not active; [ ] = dose if it differs, or a comment. Calls come from the whole dose curve; as a rule, active = well fitted curve in the direction sought with a large enough effect; inconclusive = small, poorly fitted or top-dose-only effect, or another doubt; inactive = no such curve, though single readings can be large; an effect the other way counts as inactive or inconclusive. Potency is the fitted concentration of half-maximal effect.

SMILES | FEN1 inhibitor | Pol beta inh | Pol iota inh | POLK inh | WRN inhibitor | POLH inh
CS(=O)(=O)N1CCC2(CC1)CN(C(=O)Nc1cccc(F)c1)C2 | / | / | / | 1%[60.1 µM] | / | /
Cc1ccc(NC(=O)NCCOCCn2c(=O)oc3ccccc32)c(C)c1 | -7% | 50% | -20% | -1% | / | 4%
Cc1ccccc1OCC(=O)Nc1cc(C)c(O)c(-c2nc3ccccc3o2)c1 | 0% | / | ? | 2% | / | /
CCOc1ccc(CCNC(=O)c2cn(C)c3ccc(S(=O)(=O)N4CCOCC4)cc3c2=O)cc1OCC | -10% | -1% | -13% | 1% | -2% | -14%
Cc1ccc(OCCSc2nc3ccccc3n2CC(=O)N2CCCCC2)c(C)c1 | -3% | 2% | -5% | 7% | / | ?
COc1ccccc1OCC(=O)Nc1ccc2c(c1)OCO2 | -18% | 50µM* | ? | -25% | ? | ?
CCOc1ccc(-c2cccc(NS(=O)(=O)c3c(C)cc(C)cc3C)c2)nn1 | -16% | 1% | -5% | -16%[60.1 µM] | / | -5%
CC(NC(=O)CN1c2cccc3cccc(c23)S1(=O)=O)c1ccc(S(N)(=O)=O)cc1 (stereo not given) | -14% | / | 28µM* | ? | ? | 20µM*
CC(=O)N(/N=C1\Sc2ccccc2C1=O)c1cccc(C)c1 | -6% | -2% | ? | 1% | -13%[11.6 µM] | 20µM*
Cc1ccc(NC(=O)c2cc(N3C(=O)C=CC3=O)ccc2N2CCOCC2)cc1 | -1% | ? | 93% | -9% | 35µM* | -6%
COc1ccc(N=Nc2ccc(N)nc2N)cc1 | 3% | -5% | 9% | -7% | -12% | -11%
CC(=O)c1cccc(NC(=O)c2sc3nc4c(cc3c2N)CCCC4)c1 | 5% | ? | -5% | 9% | / | 79µM*
COc1ccc(-n2c(=O)c3ccc(C(=O)NCc4ccc(C)cc4)cc3n(CC(=O)Nc3cccc(F)c3)c2=O)cc1 | 8% | 5% | 28% | 10% | / | -9%
COC(=O)c1sc(N)c(C(=O)OC)c1COC(=O)C1CC(=O)N(Cc2ccco2)C1 (stereo not given) | 4% | 11µM* | ? | -7% | ? | 79µM*
COc1cc(/C=C2\S/C(=N/S(=O)(=O)c3ccccc3)NC2=O)c([N+](=O)[O-])cc1OC | ? | 21% | ? | -30% | ? | 22µM*
Nc1nonc1-c1nc2ccccc2n1CC(=O)Nc1ccccc1C(=O)O | 2% | -1% | 8% | -15% | / | -6%
C=CCn1c(SCC(=O)NCC2CCCO2)nc2scc(-c3ccco3)c2c1=O (stereo not given) | -15% | 7.1µM* | ? | -33% | -1%[11.6 µM] | -9%
COc1ccc(CNC(=O)c2oc3c(c2C)-c2nn(Cc4ccc(Cl)cc4)cc2CC3)cc1 | 8% | 0% | 16% | 7% | / | -8%
CC(C)OC(=O)CC(=O)c1sc2nc3c(cc2c1N)CN(C)CC3 | ? | 40µM* | 11µM* | ? | ? | ?
CCOC(=O)c1ccc(NC(=O)C2CCN(C(=O)N3CC(C)Oc4ccc(C)cc43)CC2)cc1 (stereo not given) | -5% | -8% | 20% | -1% | / | -11%
Cc1ccc(S(=O)(=O)Nc2ccc(O)c3cccnc23)cc1 | 8% | 6% | 49% | 7% | -5% | -18%
COc1cccc(N2CC(NC(=O)c3ccc(S(=O)(=O)N4CCCC4)cc3)CC2=O)c1 (stereo not given) | 7% | -1% | 15% | -4%[60.1 µM] | / | 4%
CCOC(=O)c1cc(-c2ccccc2)n(CCC(=O)Nc2ccc(Cl)c(C(F)(F)F)c2)c1C | ? | 2% | 6% | 0%[60.1 µM] | / | -3%
Cc1cc2nccc(C)c2cc1C | -13% | / | 15% | -2% | / | /
COc1cccc(Nc2ncc3nc(C)c(=O)n(CCc4ccccc4)c3n2)c1 | / | / | / | 1%[60.1 µM] | / | /
SMILES | FEN1 inhibitor | Pol beta inh | Pol iota inh | POLK inh | WRN inhibitor | POLH inh
CCn1c(SCC(=O)Nc2ccc(OC)c(OC)c2)nc2c(c1=O)SCC2 | 5% | 2% | 7% | -3% | -22% | -2%
CN(CC(=O)Nc1cccc(F)c1)C(=O)CCSc1ccc(F)cc1 | 6% | / | 6% | 1% | -15% | -23%
COc1cccc(-c2nc3c(C#N)c[nH]n3c2NC2CCCC2)c1OC | -21% | 1% | 27% | -23% | / | -18%
O=C(NC(=S)Nc1cccc(S(=O)(=O)NC2=NCCC2)c1)c1cc(-c2ccco2)nc2ccccc12 | -10% | 40µM* | 28µM* | ? | ? | ?
O=C(Nc1ccc2nc(-c3cccs3)c(-c3cccs3)nc2c1)N1CCCCC1 | -20% | / | 24% | -45% | / | /
CC(=O)c1ccc2c3c(cccc13)C(=O)N(CCc1ccccc1)C2=O | -15% | 32µM* | ? | ? | -5%[11.6 µM] | 28µM*
Cc1ccc(C(=O)N2CCc3cc(CNC(=O)COc4ccccc4)ccc32)cc1 | 11% | -9% | -14% | -12%[60.1 µM] | / | 9%
O=S(=O)(c1ccc(F)cc1)N1CCN(c2nc(-c3ccccc3)nc3ccccc23)CC1 | -11% | / | 3% | -15% | / | /
C=CCN1C(=O)/C(=C/c2ccc(OCC(=O)O)cc2)S/C1=N/c1nccs1 | -14% | ? | 89µM* | 0% | -8% | ?
CCc1ccc(CNC(=O)c2cnc3sc(N4CCOCC4)nn3c2=O)cc1 | 6% | ? | -13% | 0% | / | -8%
Cc1ccnc(N/C=C(\C#N)c2nc(-c3cccc(Br)c3)cs2)c1 | ? | 35µM* | ? | -4% | -25% | -21%
O=C(O)c1ccc(NC2=C(Cl)C(=O)c3ccccc3C2=O)cc1 | -33% | -12% | ? | -7% | -2% | ?
O=C(CSc1nc2c([nH]c3ccccc32)c(=O)n1-c1ccccc1)N1CCCC1 | -14% | 20µM* | -5% | -3%[60.1 µM] | / | -10%
CCCCC/C=C\C/C=C\C/C=C\C/C=C\CCCC(=O)O[C@@H](CO)COC(=O)CCCCCCCCCCCCCCCCC | / | / | / | 2%[19.4 µM] | / | /
Cc1ccc2nc(C)cc(SCC(=O)N/N=C/c3ccco3)c2c1 | 3% | 40µM* | -16% | -14% | -13% | 8%
Cc1cc(C)n2nc(SCN3C(=O)c4ccccc4C3=O)nc2n1 | -18% | 45µM* | ? | -32% | -12% | -17%
CCOC(=O)c1c(NC(=O)/C=C/C(=O)O)sc(C)c1-c1ccc(C(C)(C)C)cc1 | -33% | ? | ? | -12% | -34% | 22µM*
Cc1nc2scc(-c3ccc(C(C)(C)C)cc3)c2c(=O)n1N | -9% | 2% | ? | -25% | -9%[57.1 µM] | 89µM*
Cc1ccc(SCc2nc(-c3ccc(C(=O)NCc4ccccc4Cl)cc3)oc2C)cc1 | 10% | 3% | 9% | 4% | / | -2%
